Calls of active or inactive are those of the source.

System in the first assay: not listed separately
Put plainly: blood-stage malaria parasite viability loss – strain 3D7, DAPI fluorescence, 100 nL, primary screen (AID 1184).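 Note: parasites grown inside human red blood cells in medium with human serum.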 Particulars: P. falciparum 3D7 growth, 3 d, higher = more signal.
In turn, `COC(=O)CC=C[C@@H](C)[C@H](OCc1cccc(-c2ccccc2)c1)C1CCCCC1` came in with a z-score of -0.257. For the molecule `CC(C)CON=C1C[C@@H](O)[C@@H](O)[C@@H]2[C@@H]3C(=O)N(c4ccc(F)cc4F)C(=O)[C@@H]3CC[C@H]12`, the z-score turned out to be 0.0017. Molecule `C#CCCCON=C1C[C@@H](O)[C@@H](O)[C@@H]2[C@@H]3C(=O)N(CC)C(=O)[C@@H]3CC[C@@H]12` showed a z-score of -0.0961. Take `CCOC(=O)CCN1C(=O)[C@H]2[C@H]3[C@H](O)[C@H](O)CC(=NNC(=O)OCc4ccccc4)[C@@H]3CC[C@H]2C1=O`: the z-score was -0.597.

`CCCNC(=O)OC[C@H]1O[C@H](CCON=C(C)CCN2CCCc3nc(C)c(C)cc32)C=C[C@@H]1Oc1ccc(OC)cc1` displayed a z-score of -2.33. Still for that read-out and setting: for `CC(C)=CCCC(C)=CCON=C1C[C@@H](O)[C@@H](O)[C@@H]2[C@@H]3C(=O)N(c4ccc(F)cc4F)C(=O)[C@@H]3CC[C@@H]12` the value was -1.59; for `Cc1ccc(S(=O)(=O)OC[C@H]2CN3[C@H](c4ccc(Br)cc4)[C@@H](C)CC[C@H]3C(=O)O2)cc1`, 0.565.

The target of a further assay is Homeobox protein Hox-A13 (Mus musculus) (UniProt Q62424). Put plainly: disruptors of Hoxa13 oligonucleotide interaction – biochemical, fluorescence polarization, labeled oligonucleotide, primary screen (AID 1185). Particulars: Hoxa13:DNA binding, 15 min, higher = more signal, called active from +8 up or from −8 down.
Chain of Homeobox protein Hox-A13 (Mus musculus) (Q62424 whole entry, looked up): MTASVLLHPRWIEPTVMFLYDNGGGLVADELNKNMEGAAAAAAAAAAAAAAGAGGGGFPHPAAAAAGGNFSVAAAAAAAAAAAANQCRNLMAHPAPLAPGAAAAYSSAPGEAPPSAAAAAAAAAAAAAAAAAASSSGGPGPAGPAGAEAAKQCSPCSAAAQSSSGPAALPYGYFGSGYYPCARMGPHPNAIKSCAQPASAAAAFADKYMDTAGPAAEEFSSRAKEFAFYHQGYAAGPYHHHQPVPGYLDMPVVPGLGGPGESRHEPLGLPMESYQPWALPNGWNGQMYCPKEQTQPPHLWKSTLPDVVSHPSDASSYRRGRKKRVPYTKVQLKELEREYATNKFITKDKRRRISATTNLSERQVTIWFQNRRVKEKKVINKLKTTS
Take `COC(=O)CC=C[C@@H](C)[C@@H](C=NO[C@H](C)c1cn([C@H](CO)Cc2ccccc2)nn1)NS(=O)(=O)c1ccc(C)cc1`: the z-score is -6.42 (inactive). For `CC(C)CCN1CCc2nc(COc3ccccc3)c3c(c2C1)CO[C@@H](C)C3`, the z-score is -5.02 (inactive). Same read-out and setting: the same measure for `COC(=O)CC=C[C@@H](C)[C@@H](C=NOC[C@H]1O[C@H](c2ccccc2)C=C[C@@H]1Oc1ccc(OC)cc1)OC`: -2.94 (inactive). Same read-out and setting: the same measure for `C#CCCCON=C1[C@H]2CCn3c(=O)n(-c4ccccc4)c(=O)n3[C@H]2[C@H](O)[C@@H]2O[C@H]12`: 0.241 (inactive); for `C#CCCCON=C1C[C@@H](O)[C@@H](O)[C@@H]2[C@@H]3C(=O)N(C(C)(C)C)C(=O)[C@@H]3CC[C@H]12`: 0.436 (inactive). On the same count and under the same terms, the same measure for `O=C(NN=C1C[C@@H](O)[C@@H](O)[C@@H]2[C@@H]3C(=O)N(C[C@@H]4CCCO4)C(=O)[C@@H]3CC[C@H]12)OCc1ccccc1`: 0.901 (inactive); for `COC(=O)CC=C[C@@H](C)[C@@H](C=NOC[C@@H](O)[C@H]1O[C@@H]2OC(C)(C)O[C@@H]2[C@H]1O)NS(=O)(=O)c1ccc(C)cc1`: 0.413 (inactive). `O=c1n(-c2ccccc2)c(=O)n2n1CC[C@@H]1C(=NOCc3ccccc3)[C@H]3O[C@H]3[C@@H](O)[C@@H]12`: the z-score was -4.06 (inactive). Still for that read-out and setting: the same measure for `CC(CCN1CCCCc2nc(C)c(C)cc21)=NOC[C@@H](O)COCc1ccco1`: -4.37 (inactive); for `CCOC(=O)[C@H](Cc1ccccc1)NC(=O)CCC1CC(OC(=O)NCCc2ccc(F)cc2)CC2(CCCC(COC(=O)NCCOC)O2)O1` (stereo partly drawn): -6.28 (inactive); for `Cn1c(=O)n2n(c1=O)[C@H]1[C@H](O)[C@@H]3O[C@@H]3C(=NOCc3ccccc3)[C@H]1CC2`: -2.35 (inactive). Still for that read-out and setting: for `CC(C)=CCCC(C)=CCON=C1C[C@@H](O)[C@@H](O)[C@@H]2[C@@H]3C(=O)N(Cc4ccccc4)C(=O)[C@@H]3CC[C@H]12` the value was -4.91 (inactive); for `Cc1ccc(S(=O)(=O)n2c3ccccc3c3nnc(C(=O)c4ccccc4)nc32)cc1`, -3.73 (inactive).

As to `CCCNC(=O)OC[C@H]1O[C@H](CCON=C(C)CCN2CCc3nc(CC)c(CC)cc3C2)C=C[C@@H]1Oc1ccc(OC)cc1`, the z-score was -5.98 (inactive).

On to `CC(C)=CCCC(C)=CCON=C1C[C@@H](O)[C@@H](O)[C@@H]2[C@@H]3C(=O)N(C[C@@H]4CCCO4)C(=O)[C@@H]3CC[C@H]12`, for which the z-score is -3.8 (inactive). On the same count and under the same terms, for `CO[C@@H]1COC(=O)[C@H](CCSC)NC(=O)CC=C[C@@H](C)COC(=O)[C@H](C)NC(=O)CC=C[C@H]1C` the value was -0.042 (inactive); for `CO[C@H]1COC(=O)[C@@H](C)COC(=O)[C@H](C)NC(=O)CC=C[C@H]1C`, -0.236 (inactive); for `COc1ccc(COC(=O)NN=C2C[C@@H](O)[C@@H](O)[C@@H]3[C@@H]4C(=O)N(c5ccc(F)cc5F)C(=O)[C@@H]4CC[C@H]23)cc1`, -6.79 (inactive).

Turning to `COc1ccc(O[C@H]2C=C[C@@H](c3ccccc3)O[C@@H]2CON=CC[C@@H]2C=C[C@H](OC(C)=O)[C@@H](COC(C)=O)O2)cc1`, the z-score is -4.06 (inactive). Same read-out and setting: for `CO[C@H]1COC(=O)[C@@H](C)COC(=O)[C@@H](OCc2ccccc2)C=C[C@@H]1C` the value was -0.618 (inactive).

With `O=C1[C@H]2[C@H]3[C@H](O)[C@H](O)CC(=NO[C@@H]4O[C@H](CO)[C@@H](O)[C@H](O)[C@H]4O)[C@H]3CC[C@H]2C(=O)N1c1cccc(Oc2ccccc2)c1`, the z-score is -1.68 (inactive).

The values above are taken from PubChem BioAssay.
